# Records with an inconclusive call do not appear. Unmarked numbers belong to inactive results. Calls come from the whole dose curve; as a rule, active = well fitted inhibition curve with a large enough effect; inconclusive = small, poorly fitted or top-dose-only effect; inactive = flat fitted curve, though single readings scatter.
# Tested on: KB-3-1
# Test: Cytotoxic Profiling of Annotated Libraries Using Quantitative High-Throughput Screening (AID 1296008); note: nearly all actives have a fitted effect of over 60% in size
# Details: Five cell lines viability, CellTiter-Glo ATP luminescence, 48-72 h; max response: hits give low values
# Method in brief: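 Compounds were pin-transferred onto cells and incubated 48 or 72 hr at 37 degree Celsius, 95% humidity. CellTiter-Glo was added, plates sat 10 min at room temperature, then ATP-coupled luminescence was imaged as the viability read-out.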
# % is set by controls: 0 for no effect and ±100 for the full control effect.
row,SMILES,max response [%]
1,C[C@@H]1O[C@@H]1P(=O)(O)O,-3.35
2,NC(=O)Oc1ccc(Cc2ccccc2)cc1,11.9
3,COc1cc(S(C)=O)ccc1-c1nc2ncccc2[nH]1 (stereo not drawn),26.5
